The list is not random: actives were taken first. Their share in the collection is about 22%.
Pf growth 96h – P. falciparum growth inhibition at 96 hours. P. falciparum luciferase reporter growth, 96 h. Potency, µM (doses to about 28.7 µM), without a hit: at the top dose activity change, negative = inhibition, actives largely listed as inhibitors. actives 6.9% (n = 320,000); note: potency is the fitted concentration of half-maximal effect; % is set by controls: 0 for no effect and ±100 for the full control effect
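Cell-based qHTS: luciferase-tagged P. falciparum in erythrocytes (2% hematocrit, 0.05% parasitemia final) incubated with compounds for 96 hours, 37 C, 5% CO2; luciferase detection reagent then added and luminescence measured.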
Shiga toxin inh – inhibitors of Shiga toxin in Vero cells | Vero cells, Shiga toxin protein synthesis inhibition reporter | inhibition, % at 38.7 µM | actives 9.2% (n = 290,000); in the data active = inhibition mostly above about 28%, no sharp cut-off; inactive = mostly below about 43%; note: 0% is about no effect
Pf growth 48h – inhibits P. falciparum growth in the first generation, 48 h; P. falciparum luciferase growth in erythrocytes, 48 h; Potency, µM (top dose mostly 28.7 µM), for the others: top-dose activity change, negative = inhibition, usual class: inhibitors; actives 5.9% (n = 310,000); note: potency is the fitted concentration of half-maximal effect; % is set by controls: 0 for no effect and ±100 for the full control effect
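Growth was read as firefly luciferase luminescence after a 48 h, 37 C, 5% CO2 exposure of compounds to reporter-bearing P. falciparum cultures (0.1% parasitemia, 2% hematocrit final) in Albumax-supplemented RPMI 1640.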
Cycloheximide cs – counter-screen for Shiga toxin inhibitors: cycloheximide protein synthesis inhibition; AID 2314; actives 12% (n = 300,000); max response, %; cell reporter, cycloheximide protein synthesis inhibition counterscreen; in the data active = max response mostly above about 13%, no sharp cut-off; inactive = mostly below about 14%; note: read at 38.3 µM for the half of the compounds with a filed dose; 0% is about no effect
LmPK inh – LmPK (Leishmania mexicana) enzyme inhibition; Q27686; purified LmPK, Kinase-Glo ATP luminescence, 1 h; Potency, µM (titrated, usually from 57.5 µM), inactives show top-dose activity change, negative = inhibition, actives largely listed as inhibitors; actives 0.37% (n = 290,000); note: potency is the fitted concentration of half-maximal effect; % is set by controls: 0 for no effect and ±100 for the full control effect
Target sequence (Q27686 whole entry, looked up): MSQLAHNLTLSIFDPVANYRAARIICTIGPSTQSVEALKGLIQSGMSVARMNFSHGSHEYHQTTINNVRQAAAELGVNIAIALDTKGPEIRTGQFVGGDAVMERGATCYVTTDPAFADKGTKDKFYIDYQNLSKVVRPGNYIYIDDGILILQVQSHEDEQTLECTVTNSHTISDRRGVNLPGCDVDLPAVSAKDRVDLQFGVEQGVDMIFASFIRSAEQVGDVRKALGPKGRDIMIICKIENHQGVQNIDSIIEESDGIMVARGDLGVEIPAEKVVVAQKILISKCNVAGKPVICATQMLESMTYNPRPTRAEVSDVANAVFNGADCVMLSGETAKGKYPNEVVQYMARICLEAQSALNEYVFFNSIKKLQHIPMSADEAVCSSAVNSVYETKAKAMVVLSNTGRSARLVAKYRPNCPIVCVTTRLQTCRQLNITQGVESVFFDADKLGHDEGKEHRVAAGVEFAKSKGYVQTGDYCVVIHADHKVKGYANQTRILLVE
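In 50 mM imidazole pH 7.2 with 7 mM MgCl2, LmPK (0.1 nM) turned over PEP (0.5 mM) and ADP (0.1 mM) for 1 h at room temperature. Luciferase read-out of ATP.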
The depositor's hits bear a star. Unless noted, calls come from the whole dose curve; as a rule, active = well fitted inhibition curve with a large enough effect; inconclusive = small, poorly fitted or top-dose-only effect, or another doubt; inactive = no such curve, though single readings can be large or run the other way.

COc1ccc(-c2cc3ccccc3n2CC(O)CN2CCC(C)CC2)cc1 (stereo not drawn) was read as Pf growth 96h 41.3%, Shiga toxin inh 19.0, Pf growth 48h inconclusive, Cycloheximide cs 5.4 and LmPK inh 7.1%.
CCN1CCN(c2nc3c(c(=O)[nH]c(=O)n3C)n2Cc2ccccc2F)CC1 was read as Pf growth 96h 31.5%, Pf growth 48h 3.0%, Cycloheximide cs -0.8 and LmPK inh -4.7%.
`Cc1ccc(S(=O)(=O)NCC(=O)NCC(=O)OCc2c(F)cccc2Cl)cc1` gave Pf growth 96h -7.7%, Shiga toxin inh 49.2, Pf growth 48h inconclusive, Cycloheximide cs 13.1* and LmPK inh 1.9%.
`Cc1c(NC(=O)C2CCCN2S(=O)(=O)c2cccc3nsnc23)cccc1C(=O)O` (stereo not drawn) gave Pf growth 96h 9.28µM*, Shiga toxin inh -3.6, Cycloheximide cs -2.8 and LmPK inh -12.2%.
CCOC(=O)N/N=C/c1cccc(Cl)c1Cl was read as Pf growth 96h 9.0%, Shiga toxin inh 78.5*, Pf growth 48h 39.4%, Cycloheximide cs 40.3* and LmPK inh 1.1%.
O=C(CSc1nc(-c2ccc(F)cc2)cc(C(F)(F)F)n1)Nc1ccc2c(c1)OCO2 was read as Pf growth 96h inconclusive, Shiga toxin inh -3.4, Pf growth 48h 15.0%, Cycloheximide cs -1.7 and LmPK inh 0.5%.
For O=C(COC(=O)CNC(=O)c1cccc([N+](=O)[O-])c1)NCc1ccco1 the results were Pf growth 96h 49.6%, Shiga toxin inh -9.1, Pf growth 48h 5.3%, Cycloheximide cs -0.9 and LmPK inh 4.4%.
`O=C(NCCc1ccc2c(c1)OCCO2)c1ccc(F)cc1` gave Pf growth 96h 284.1%, Shiga toxin inh 54.6, Pf growth 48h 23.9%, Cycloheximide cs 34.2* and LmPK inh -3.3%.
C=C(C)COc1ccc(-c2nc(N)nc(C)c2-c2ccc(OC)cc2)c(O)c1 was read as Pf growth 96h inconclusive, Shiga toxin inh -1.4, Pf growth 48h inconclusive, Cycloheximide cs 0.3 and LmPK inh 2.1%.
Screening COc1ccc(NC(=O)CSc2nc3c(c(=O)n2C)SCC3)cc1OC returned Pf growth 96h 1.6%, Shiga toxin inh -5.3, Pf growth 48h -5.6%, Cycloheximide cs 1.3 and LmPK inh -2.5%.
For COc1cc(C2C(C#N)=C(N)Oc3c2ccc2ccccc32)ccc1OCC(=O)Nc1ccc(C)cc1 (stereo not drawn) the results were Pf growth 96h 0.0%, Shiga toxin inh -0.8, Pf growth 48h 10.4µM*, Cycloheximide cs -1.8 and LmPK inh -2.5%.
For CCNc1nc(NCC)nc(N/N=C/c2ccc(Br)cc2)n1 the results were Pf growth 96h inconclusive, Shiga toxin inh -4.1, Pf growth 48h inconclusive, Cycloheximide cs 2.1 and LmPK inh -5.5%.
Cc1ccc2sc(N(CCCN(C)C)C(=O)c3ccc(S(=O)(=O)N(C)C4CCCCC4)cc3)nc2c1C was read as Pf growth 96h 11.7µM* and Pf growth 48h 10.4µM*.
Screening COc1ccc(NC2CCCN(C(=O)CCN3CCOCC3)C2)cc1 (stereo not drawn) returned Pf growth 96h 7.5%, Shiga toxin inh -3.7, Pf growth 48h -8.5%, Cycloheximide cs 4.5 and LmPK inh 6.5%.
For N#C/C(=C\c1ccc(-c2ccc(Cl)c(C(=O)O)c2)o1)c1nc2ccccc2[nH]1 the results were Pf growth 96h 0.9% and Pf growth 48h -1.5%.
For CC(C)CC(=O)NC(=S)Nc1ccc(Cl)cn1 the results were Pf growth 96h 38.0%, Shiga toxin inh 119.4*, Pf growth 48h -3.6%, Cycloheximide cs 33.8* and LmPK inh -0.8%.
Cc1ccn2c(NCc3ccccc3)c(-c3cccs3)nc2c1 was read as Pf growth 96h -0.3%, Shiga toxin inh 55.5*, Pf growth 48h inconclusive, Cycloheximide cs 29.6* and LmPK inh -10.0%.
For COc1ccc2nc(NC(=O)CN(c3ccc(C)cc3)S(=O)(=O)c3c(C)nn(C)c3C)sc2c1 the results were Pf growth 96h 2.62µM*, Shiga toxin inh 11.3, Pf growth 48h 11.7µM*, Cycloheximide cs 13.5 and LmPK inh -3.9%.
`CN(CC/C=C1/c2ccccc2CSc2ccccc21)CCCO` gave Pf growth 96h 13.1µM*, Shiga toxin inh -4.3, Pf growth 48h 11.7µM*, Cycloheximide cs -7.0 and LmPK inh 0.5%.
CCN(CC)Cc1cc2[nH]c3c4ccc(Cl)cc4ncc3c2cc1OC was read as Pf growth 96h 0.0928µM*, Shiga toxin inh -8.5, Pf growth 48h 0.0738µM*, Cycloheximide cs -6.6 and LmPK inh -4.3%.
`CCN(CC)CCCNC1=C(Cl)C(=O)c2ccccc2C1=O` gave Pf growth 96h inconclusive, Shiga toxin inh 29.5, Pf growth 48h inconclusive, Cycloheximide cs 1.8 and LmPK inh -5.6%.
COc1cc(/C=N/Nc2snc(SC)c2C#N)ccc1O was read as Pf growth 96h 129.5%, Shiga toxin inh 34.3, Pf growth 48h 47.7%, Cycloheximide cs 27.5* and LmPK inh -0.9%.
For Cc1ccc(NC(=O)CC2SCCNC2=O)cc1Cl (stereo not drawn) the results were Pf growth 96h -11.6%, Shiga toxin inh 48.3*, Pf growth 48h 72.8%, Cycloheximide cs 23.3* and LmPK inh -2.8%.
For Clc1ccccc1-c1nn2c(-c3ccccn3)nnc2s1 the results were Pf growth 96h -16.1%, Shiga toxin inh -4.2, Pf growth 48h 8.28µM*, Cycloheximide cs 3.6 and LmPK inh -2.6%.
`CCOC(=O)/C(=C/C=C/c1ccccc1)NC(=O)c1ccccc1` gave Pf growth 96h 10.4µM*, Shiga toxin inh 6.5, Pf growth 48h 16.7%, Cycloheximide cs 6.9 and LmPK inh 1.2%.
Cc1occc1-c1nnc(SCC(=O)Nc2nc3ccccc3s2)o1 was read as Shiga toxin inh 3.7, Pf growth 48h 23.1%, Cycloheximide cs 6.5 and LmPK inh 0.8%.
`CSc1cccc(NC(=O)C2CCN(S(=O)(=O)c3ccc4c(c3)NC(=O)CO4)CC2)c1` gave Pf growth 96h inconclusive, Shiga toxin inh -8.4, Pf growth 48h -15.1%, Cycloheximide cs 8.2 and LmPK inh -3.9%.
O=[N+]([O-])c1ccc(-c2cnc3ccccc3n2)cc1 was read as Pf growth 96h -21.6%, Shiga toxin inh 32.0*, Pf growth 48h 110.9%, Cycloheximide cs 26.0* and LmPK inh -0.1%.
`COc1cccc(CN(C)C(=O)CSc2nc3ccccc3[nH]2)c1OC` gave Pf growth 96h 0.4%, Shiga toxin inh 45.9*, Pf growth 48h -10.2%, Cycloheximide cs 26.4* and LmPK inh -2.9%.
`O=[N+]([O-])c1cc(Cl)ccc1N1CCN(c2cccc(C(F)(F)F)c2)CC1` gave Pf growth 96h 11.7µM*, Shiga toxin inh -13.1, Pf growth 48h inconclusive, Cycloheximide cs -0.2 and LmPK inh 3.5%.
`O=C(CN1CCOCC1)Nc1ccc(NC(=O)c2ccccc2F)cc1` gave Pf growth 96h -7.8%, Shiga toxin inh 1.0, Pf growth 48h 1.8%, Cycloheximide cs 0.2 and LmPK inh -0.1%.

Screening results from PubChem BioAssay.
